Data from ChEMBL document CHEMBL3988442, “University of Dundee, Small-Polar-MMV Screening Library” (2021).
Screen size: about 48,000 compounds; about 13,000 (27%) showed an effect of 50% or more. The list shows a part of the results.

These compounds were tested on Wolbachia pipientis (assay: Anti-Wolbachia Cell-Based Screen). Conditions: 5 µM.
Format: functional
Design: scale not given: in the data most compounds retested in dose-response had high values

SMILES	Percent Effect
CC(C)NC(=O)C[C@@H]1CCNC[C@@H]1Cc1cc(-c2ccccc2)on1	3.733%
CCn1ccnc1CN1CCN(CC(O)c2ccccc2)CC1 (stereo not drawn)	-0.4709%
Cc1noc(CN(C)CC2CCN(CCO)CC2)n1	3.042%
CCn1nccc1CNC(=O)C1CCCC1	10.33%
COc1cccc(Nc2nc(C3CCCNC3)c3sc(C)c(C)n23)c1.Cl (stereo not drawn)	119.3%
O=C(O)C(c1ccc2c(c1)OCO2)N1CCC(C(=O)N2CCCC2)CC1 (stereo not drawn)	0.296%
Cc1nc(C(=O)N2CCN(C(C)c3ccccc3F)CC2)cs1 (stereo not drawn)	-7.061%
CC(C)OCCOCc1cccc(NC(=O)N2CCCC(O)C2)c1 (stereo not drawn)	-8.695%
CC(C)CNC(=O)CNC(=O)NCC(O)c1ccc2ccccc2c1 (stereo not drawn)	1.707%
CCc1ccc(C(=O)N(CC)Cc2ccoc2)cc1S(C)(=O)=O	18.17%
c1cnc(N2CCN(Cc3nnnn3C3CC3)CC2)nc1	-20.27%
Cc1ccc(N2CC[C@@H]3[C@@H](CO[C@H]3CNC(=O)c3ccco3)C2)nn1	1.851%
Cc1nnc(N2C[C@@H](OCCCn3cccn3)[C@H]3OCCC[C@H]32)s1.O=C(O)C(F)(F)F.O=C(O)C(F)(F)F	12.15%
CN(C)Cc1cnc2n1CCN(C(=O)Cc1cccc(F)c1)CC2.O=C(O)C(F)(F)F	-14.88%
CC(C)CN1CCN(C)C2(CCN(c3nccs3)CC2)C1=O.O=C(O)C(F)(F)F	-15.41%
O=C(O)C1(Cc2cc(-c3ccc(F)cc3)no2)CCOCC1	104.3%
Cc1cccc(-c2nccnc2C2CCN(C)CC2)c1C	64.83%
CCc1nc(C2CCCN2C(=O)CCNS(C)(=O)=O)no1 (stereo not drawn)	1.725%
CC(C)n1cnc2c1C(C(=O)N1CCCC1)N(CC1CC1)CC2.O=C(O)C(F)(F)F (stereo not drawn)	12.69%
CCCN1CCC(NC(=O)c2ccc(F)cc2I)CC1	3.516%
CN1CCC(Cc2cncc(-c3ccccc3C(=O)O)n2)C1 (stereo not drawn)	111.7%
Cc1cc(C)c2cc(CNCc3cccnc3)c3nn(C)c(=O)n3c2c1	113.3%

SMILES	Percent Effect
CC(C)c1nc2n(n1)CC(NCc1nc(-c3ccsc3)no1)CC2 (stereo not drawn)	-1.114%
O=S1(=O)c2cccnc2OC(Cc2ccccc2)CN1CC1CC1 (stereo not drawn)	92.92%
CCN(CC)c1ncc(Cl)c(C(=O)NC2CC2)n1	-2.852%
Cc1nc(-c2ccccc2)sc1C(=O)NCCNc1ncccn1	2.127%
COCCn1cnc2ccc(NC(=O)c3c(C)noc3C)cc2c1=O	114.6%
CS(=O)(=O)N1C[C@H](C(=O)Nc2cnccn2)C[C@H]2OCC[C@H]21	-3.249%
CCN(c1ccc(C(=O)N2CCCC2)cc1)S(=O)(=O)CC	-7.72%
CC(C)[C@H]1CN(CC2CCC2)C[C@@H]1NC(=O)c1ccc(=O)[nH]c1	7.651%
NC(=O)CN1CCC(NC(=O)N2CCCC2c2ccsc2)CC1 (stereo not drawn)	-19.01%
O=C(O)C(F)(F)F.O=C(O)C(F)(F)F.c1coc(CN2CCCC3(COCCN(Cc4c[nH]nn4)C3)C2)c1 (stereo not drawn)	-3.131%
CCn1ccnc1-c1nccn1-c1ccccc1CN1CCOCC1	-5.226%
CC(=O)Nc1nc(CN2CCCCC2Cn2cncn2)cs1 (stereo not drawn)	101%
O=CO.c1nc(CN2CCCC(Cc3ccc(NC4CCCC4)nn3)C2)c[nH]1 (stereo not drawn)	168.2%
O=C(c1ccno1)N1CCO[C@]2(CCC[C@@H]2COCc2ccncc2)C1	-0.3534%
CN(C)C(=O)c1cccnc1SCc1ccccc1Cl	128.1%
NCC1Cc2cc(-c3cncc(C(=O)N4CCOCC4)n3)cc(Cl)c2O1 (stereo not drawn)	-2.851%
O=C(CSc1ccccc1)N1CCC(N2CCCCC2=O)CC1	-3.003%
CNC(=O)C1(c2cnccn2)CCCN1C(=O)c1cccnc1OC (stereo not drawn)	97.1%
CCOC(=O)C1CCN(CCCc2nnnn2-c2ccccc2)CC1	10.8%
O=C(NCC1CC1)C1CN(C(=O)NC2CCCC2)Cc2cncn2C1 (stereo not drawn)	100.7%
C[C@H]1CN(C)C[C@@]12COCCN(C(=O)Cc1ccccc1)C2.O=C(O)C(F)(F)F	7.732%
O=C1NCCCCC1SCc1coc(-c2cccc(F)c2)n1 (stereo not drawn)	-23.71%

SMILES	Percent Effect
Cn1cc(C[C@H]2[C@H](O)CCN2C(=O)C2CCCC2)cn1	-2.611%
CCCc1cc(C(=O)N2CCC3(CCCN(CCO)C3=O)C2)cs1 (stereo not drawn)	-0.6433%
CN(C)c1nccc(CNS(=O)(=O)c2ccc(F)c(Cl)c2)n1	-4.41%
COc1ccc(CN2CCC3(CCCNC3)C2)cc1Cn1cccn1 (stereo not drawn)	-22.52%
CCC(=O)NCC(=O)NCc1cc(Br)ccc1OC(F)F	6.284%
CCN1CCN(C(=O)c2cc(F)cc3nc(C)c(C)nc23)CC1	-0.6809%
Cc1nccc(N2CC[C@@H]3[C@@H](CCC(=O)N3CCc3ccccc3)C2)n1	-6.653%
COCc1ccc(C(=O)NS(=O)(=O)c2ccc3c(c2)CCC(=O)N3)cc1	-28.72%
Cc1nc(CN(C)CC2CCCN2c2cccnn2)nc2ccccc12 (stereo not drawn)	6.947%
Cc1ccc(S(N)(=O)=O)cc1C(=O)N1CCc2c(ncnc2N(C)C)C1	-11.64%
COc1ccnc(N(C)Cc2csc(C)n2)n1	-11.41%
CCc1ccccc1OCCN1CCC(NS(C)(=O)=O)CC1	2.392%
O=C(c1ccc(Cl)cc1)N1CCn2c(nn(-c3cccc(Cl)c3)c2=O)C1	114.6%
O=S(=O)(Nc1ccc(N2CCOCC2)cn1)c1ccc(F)cc1	-10.45%
COc1cc(C(F)(F)F)sc1C(=O)O	103.8%
COc1ccc(OC)c(CNCc2ccnc(N3CCOCC3)c2)c1	119.2%
CC(C)NC(=O)N1CCc2c(CNc3ncccn3)cncc2C1.Cl	-8.609%
O=C(NC1CCN(Cc2ccc(F)cc2)CC1)c1ccc2c(c1)CCC2	-15.84%
CC(C)Oc1ncnc2c1CCN(Cc1ccoc1)CC2.O=C(O)C(F)(F)F	3.383%
CNc1nc(C(=O)N2C[C@H]3CC[C@@H]2CN(S(C)(=O)=O)C3)cs1	-0.32%
COC(=O)CCCN(C)C(=O)c1cc(F)cc2[nH]cnc12	-15.15%
CCCn1ncc(CN(Cc2cccnc2)Cc2ccsc2)c1C	-8.215%

SMILES	Percent Effect
CS(=O)(=O)NCc1cccc(COC2CCCCC2)c1	112.9%
Cc1ccsc1C(=O)N1CC(C(=O)NC(C)C)C2(CCOCC2)C1 (stereo not drawn)	2.071%
CCC(Oc1ccc(N(C)S(C)(=O)=O)cc1)C(=O)N(C)C (stereo not drawn)	-17.11%
N#Cc1ccccc1C(=O)N1C[C@H](CO)C[C@H](CN2CCCC2)C1	4.936%
O=C(NCc1nnc2n1CCCCC2)N1CCc2ccccc2C1	97.78%
COCC1CN(Cc2ccccn2)Cc2cn(C)nc21.O=C(O)C(F)(F)F.O=C(O)C(F)(F)F.O=C(O)C(F)(F)F (stereo not drawn)	-7.522%
CCOc1ccc(SCCNS(=O)(=O)CC)cc1	37.47%
CC(C)n1ccnc1C1CCN(C(=O)c2ccccc2)CC1	1.199%
CN(C)CCN1CCO[C@H]2CN(Cc3cnn(C)c3)C[C@H]21.O=C(O)C(F)(F)F.O=C(O)C(F)(F)F.O=C(O)C(F)(F)F	2.67%
COc1ccc(-c2n[nH]cc2CN(C)Cc2ccoc2)c(F)c1	10.13%
O=C(CCNCC(F)(F)F)N1CCC(Nc2cccnn2)CC1	-5.357%
CN(C)CCNC(=O)c1noc2c1CN(C(=O)N(C)C)CC2	9.564%
COc1ccc(C2CCCN2C(=O)CCNc2ncccn2)cc1 (stereo not drawn)	1.66%
COCCOc1ccccc1C(=O)N1CCCCC1c1nccs1 (stereo not drawn)	1.225%
Cc1nccn1C1CCCN(C(=O)CCCNc2ncccn2)C1 (stereo not drawn)	106.9%
CC1CN(C(=O)Nc2cc(C(F)(F)F)c[nH]c2=O)CC(C)(C)O1 (stereo not drawn)	113.6%
O=C(NCCNC(=O)C1CC1)c1sccc1Br	0.3352%
CN(C)c1ccc(-c2nnc([C@H]3CCN(C4CCCCC4)C3)o2)cc1	-10.19%
Cc1noc(CSc2ccc(C(F)(F)F)cn2)n1	-11.43%
NC(=O)CSc1ccccc1NC(=O)C1CCCCC1	84.77%
CC(C)c1n[nH]c(C2CN(C(=O)c3cc(C4CC4)on3)CCO2)n1 (stereo not drawn)	113.9%
Cc1csc(CNC(=O)N(C)Cc2ccc([S+](C)[O-])cc2)n1 (stereo not drawn)	-10.57%

SMILES	Percent Effect
CC(C)c1cc(C(=O)N2CCN(Cc3ccc(C#N)cc3)CC2)n[nH]1	1.28%
Cc1cc(C)n(C2CCCN(C(=O)c3cnc4onc(C)c4c3)C2)n1 (stereo not drawn)	3.729%
CCOC(=O)C1CCN(c2nccc(-n3nc(C)cc3C)n2)CC1	112.2%
CCCOCCN1CCc2[nH]c(-c3ccc(OC)cc3)nc2C1	0.5641%
COc1ccc(C2=CCN(C(=O)CN(C)Cc3ccoc3)CC2)cc1	39.3%
O=C(CCc1nccs1)N1CCN(c2ccccn2)CC1	104.9%
CC(C(=O)NCc1ccnc(N2CCCC2)c1)n1cncn1 (stereo not drawn)	-10.11%
O=c1[nH]nc2c(S(=O)(=O)N3CCN(c4ccc(F)cc4)CC3)cccn12	130.4%
CN(C)S(=O)(=O)Nc1ccc(-n2nncc2C(F)(F)F)cc1	-14.8%
Cc1nc(C)n(CC2CCCN(Cc3nc(C4CC4)no3)C2)n1 (stereo not drawn)	2.839%
Cc1nc(C2CCCN2C(=O)CCCOc2cccc(F)c2)no1 (stereo not drawn)	-14%
O=C(C1CCCC1)N1CCC(Nc2ccncn2)CC1	23.24%
CN1CCN(Cc2c(-c3ccco3)[nH]c3ncccc23)CC1	119.4%
O=C(c1cc[nH]n1)N(Cc1cccc(O)c1)CC1CC1	-5.824%
CCSCc1nc(O)c2nnn(C3CCN(Cc4ccoc4)CC3)c2n1	124.7%
Cc1ccc(CN(Cc2cccnc2)C2CC(C)(C)NC(C)(C)C2)s1.O=C(O)CC(O)(CC(=O)O)C(=O)O	9.465%
Cc1cnc(C(=O)NCC2CCOc3ccccc3C2)cn1 (stereo not drawn)	-13.56%
CNC(=O)c1cnc(/C=C/c2ccc(O)c(OC)c2)s1	0.2416%
CC(C)(C)c1nc(CN(Cc2cccs2)C2CCS(=O)(=O)C2)cs1 (stereo not drawn)	26.63%
CC(C)[C@]1(O)CN(C(=O)C2(Cn3cccn3)CC2)C[C@H]1C	94.9%
